Screens from PubChem.
DAX1 inh-1 – NR0B1 (DAX1) inhibition | inhibition, % at 6.75 µM | HEK293 Gal4-DAX1 luciferase reporter, luminescence | 340,000 tested, 0.99% active;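 active = inhibition above the mean over all tested compounds plus 3 SD, cut at about 4.2% in these data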;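 also: 0% = DAX1-transfected cells with DMSO and 100% = empty-vector control cells with DMSO; inhibition shows as a rise in luminescence from relieved DAX1 repression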
Target sequence (P51843 207-470 limits assumed): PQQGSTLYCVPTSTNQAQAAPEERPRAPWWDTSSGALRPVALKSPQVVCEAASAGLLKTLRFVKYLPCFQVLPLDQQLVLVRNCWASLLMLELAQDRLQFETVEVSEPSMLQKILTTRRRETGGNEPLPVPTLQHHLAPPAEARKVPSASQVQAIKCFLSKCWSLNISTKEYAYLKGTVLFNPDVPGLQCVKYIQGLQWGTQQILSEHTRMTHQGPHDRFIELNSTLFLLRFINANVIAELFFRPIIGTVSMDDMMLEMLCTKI
hgDAF12 agonist – agonists of H. glycines DAF-12 nuclear receptor; HEK293 GAL4-hgDAF12 UAS-luciferase reporter, agonist luminescence; normalized to butyrate control; activation, % at 6.8 µM; 370,000 tested, 1.8% active;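 active = activation above a cutoff set at the mean of all screened compounds plus 3 SD, cut at about 10% in these data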;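 also: 0% = DMSO wells and 100% = sodium butyrate wells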
PolyA inhibitor – yeast polyadenylation inhibition; S. cerevisiae SKY197-pL101 polyadenylation reporter, beta-gal luminescence; efflux-impaired pdr1/pdr3 knockout yeast; score 100 = 6 SD above DMSO; activity score, % at 12 µM; 300,000 tested, 0.02% active; AID 1875;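 active = lowest replicate activity score at least 50, where 100 means six control SD above control mean; inconclusive = lowest score under 50 but half or more replicates reach 50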;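 also: yeast exposed to compound for 9 h at 30 °C; higher score means more reporter readthrough which indicates perturbed polyadenylation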
ssDAF-12 act – activators of S. stercoralis DAF-12 nuclear receptor; HEK293 ssDAF-12/GRIP1 lit1-tk-luc reporter, luminescence; % of 3 µM dafachronic acid response; activation, % at 6.8 µM; 370,000 tested, 1% active;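 active = activation above the mean over all tested compounds plus 3 SD, cut at about 0.9% in these data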;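 also: 0% = DMSO-only wells and 100% = 3 µM delta7-dafachronic acid wells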
hcDAF-12 act – activates DAF-12 receptor from parasite H. contortus. HEK293 hcDAF-12 lit1-tk-luc reporter, luminescence; 0% DMSO, 100% Δ7-dafachronic acid. activation, % at 6.8 µM. 370,000 tested, 1.4% active;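 active = activation above the mean of all tested compounds plus 3 SD, cut at about 5.5% in these data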;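 also: 100% = response to 3 µM Δ7-dafachronic acid high control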
DAX1 inh-2 – blocks DAX1 repression of SF-1 activated StAR promoter. HEK293T StAR-luciferase reporter, SF-1/DAX-1 repression relief. inhibition, % at 6.8 µM. 370,000 tested, 1.1% active;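 active = inhibition above the mean over all tested compounds plus 3 SD, cut at about 3.6% in these data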;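 also: 0% = DAX-1 cells with DMSO and 100% = cells lacking DAX-1 with DMSO; higher inhibition means more luminescence from relief of DAX-1 repression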
hgDAF12 ag – confirmation of H. glycines DAF-12 agonists. HEK293 GAL4-hgDAF12 luciferase reporter, agonist mode; percent of butyrate response. AID 743050. activation, % at 6.8 µM. shares compounds with hgDAF12 agonist. 3,300 tested, 80% active;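 active = mean activation over triplicate wells above the hit cutoff derived from the earlier primary screen, cut at about 11% in these data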;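 also: 0% = DMSO low control and 100% = 2 mM sodium butyrate high control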
LXRb DAF12 ctr – activates human LXR-beta, counter-screen for DAF-12 agonists | shares compounds with hgDAF12 agonist | HEK293 Gal4-LXR luciferase reporter, 24 h | activation, % at 6.8 µM | 3,300 tested, under 10 active | AID 743051;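 active = mean activation of the triplicate above a set limit carried over from the primary screen, none filed active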
* marks the source's active call; other numbers are inactive results; ? = inconclusive; / = not tested or not shown. The list is not random: actives were taken first. Their share in the collection is about 4.1%.

SMILES	DAX1 inh-1	hgDAF12 agonist	PolyA inhibitor	ssDAF-12 act	hcDAF-12 act	DAX1 inh-2	hgDAF12 ag	LXRb DAF12 ctr
O=C(Nc1cccnc1)c1ccc(Oc2ccccc2)cc1	2	14*	-47	0	2	1	15*	1
O=C1C2CCCN2C(c2cccc(F)c2)N1c1cccc(Cl)c1 (centres undefined)	1	0	1	-1	-1	0	/	/
O=[N+]([O-])c1ccccc1/C=C/C1Nc2cccc3cccc(c23)N1	/	-2	/	0	2	-2	/	/
CC(C)Cc1cc(C(=O)NCc2cccs2)no1	3	19*	-6	1	2	4.3*	13*	0
O=C(N/N=C/c1ccc(Br)o1)c1ccc2c(c1)OCCO2	1	16*	-14	0	3	2	11*	1
CCOc1ccc(OCc2cccc(C(=O)Nc3ccc(CN4CCCCC4)cc3)c2)cc1	-3	18*	14	0	4	1	19*	1
COc1cccc(NC(=O)Nc2ccc3nsnc3c2)c1	2	14*	6	0	1	2	11*	1
Cc1ccc(NC(=O)COC(=O)c2cccnc2)cc1	0	-1	8	-2	0	0	/	/
O=C(CSc1nnc(-c2cccnc2)n1-c1ccc(Cl)cc1)c1ccc2ccccc2c1	/	1	/	-1	-2	0	/	/
COC(=O)c1cc(-c2c(C)noc2C)c(=O)n2c1CCC2	/	-1	/	-1	2	-1	/	/
OCc1ccc(N=Nc2ccccc2)cc1	3	13*	-4	0	3	2	17*	1
C[C@@H]1CN([C@@H](C)CO)C(=O)CCCn2cc(nn2)CO[C@H]1CN(C)C(=O)Nc1ccc(C(F)(F)F)cc1	/	2	/	-1	-1	-1	/	/
COc1ccc(C(=O)NC(=S)N2CCCc3ccccc32)cc1OC	0	-4	9	-1	0	0	/	/
S=c1[nH]c(-c2ccccc2)cn1/N=C/c1cccs1	1	14*	-14	1	5.6*	0	5	0
O=C(c1cc(-c2ccccc2)on1)N1CCCCCC1	1	13*	-3	0	4	2	15*	1
CCCN(CCC)CC(O)Cn1cc(/C=C/C(=O)c2ccccc2)c2ccccc21 (centres undefined)	2	1	6	-1	2	0	/	/
COc1ccc(C(=O)Nc2ccc([N+](=O)[O-])cn2)c(OC)c1	4	19*	-13	0	4	3	20*	1
COc1ccccc1N1CCN(C(=O)c2ccc3c(c2)nc(C)n3-c2cc(OC)c(OC)c(OC)c2)CC1	/	-1	/	-2	-1	-1	/	/
O=C(O)c1ccc2c(c1)C(=O)N(c1cccc(-c3nc4ccccc4s3)c1)C2=O	1	16*	-3	-1	0	1	3	0
Cc1cc(Nc2ccc(F)cc2C)n2ncnc2n1	0	5	8	-1	-2	1	/	/
COc1ccc2nc(NC(=O)c3ccccc3-c3ccccc3C(=O)O)sc2c1	4	-2	10	0	-2	0	/	/
CC(=O)N1CCc2cc(S(=O)(=O)NC3CCN(C(=O)C(C)(C)C)CC3)ccc21	/	-3	/	-2	0	-1	/	/
NS(=O)(=O)c1ccc(CCNCc2ccccc2OCc2ccc(Cl)cc2)cc1	-1	-1	-6	-1	2	-1	/	/
CC(C)c1ccc(NC(=O)Nc2cnccn2)cc1	0	16*	?	-1	0	3	14*	1
CCOc1ccc(NC(c2ccccn2)c2oc(CO)cc(=O)c2O)cc1 (centres undefined)	2	14*	-6	1.4*	4	3	13*	0
SMILES	DAX1 inh-1	hgDAF12 agonist	PolyA inhibitor	ssDAF-12 act	hcDAF-12 act	DAX1 inh-2	hgDAF12 ag	LXRb DAF12 ctr
C/C(=N\NC(=O)c1nnn(-c2nonc2N)c1CN(C)c1ccccc1)c1cccnc1	-1	13*	-18	1	5	2	0	0
Cc1cc(/C=N/NC(=O)c2cccs2)c(C)n1-c1cnccn1	2	16*	15	0	4	3.9*	15*	1
CC(C)(C)OC(=O)NCc1cc(F)ccc1/C=C/S(=O)(=O)NCc1ccc(F)cc1	/	-2	/	-2	-2	-2	/	/
Cc1ccnc(NC(=O)c2ccc(OCc3c(C)noc3C)cc2)c1	1	14*	/	-1	0	4.2*	6	0
O=C(CN1CCN(C(=O)c2cc(C3CC3)nn2-c2ccccc2)CC1)Nc1ccc(F)cc1	0	15*	/	-1	-1	-1	-3	0
Cc1ccc(CNc2ncnc3ccc(-c4ccc(CO)o4)cc23)o1	/	8	/	-1	-2	3	/	/
O=c1c2ccccc2nc(/C=C/c2ccc3c(c2)OCO3)n1CCCO	0	/	/	/	/	/	/	/
O=C(/C=C/c1ccnc2ccccc12)c1cccs1	1	14*	-32	0	4	2	15*	1
c1c2c(cc3sc(N4CCOCC4)nc13)OCO2	2	16*	-1	0	6.0*	3	13*	1
Cc1nnc2ccc(-c3ccc(NC(=O)c4ccco4)cc3)nn12	1	-1	?	-2	-1	0	/	/
CC(C)N(Cc1nccn1C)C(=O)CCc1nnc(CCCc2ccccc2)o1	1	14*	-3	0	4	1	10	0
CCC(C(=O)Nc1ccccc1N1CCCC1)c1cccc(Cl)c1 (centres undefined)	/	-1	/	-2	-1	-1	/	/
Cn1cccc1C(=O)Nc1nc(-c2ccccn2)cs1	-1	6	-14	0	1	0	/	/
COc1cc(/C=C/C(=O)NC(=O)c2ccccc2O)ccc1OC(C)=O	3	15*	5	0	5	2	6	0
O=C(c1cccc(Br)c1)N1CCC(Oc2cccnc2)CC1	/	3	/	-1	-3	0	/	/
CC(C)(C)NC(=O)CSc1nnc(-c2ccncc2)n1Cc1ccccc1	2	14*	4	-1	0	0	1	0
COc1ccc(C2CC(=O)C(c3ccccc3OC)=CN2Cc2ccccc2)cc1 (centres undefined)	/	3	/	-1	-3	-2	/	/
CCC(C)N(C(=O)c1csnn1)C(C(=O)NC1CCCC1)c1ccccc1F (centres undefined)	0	-2	-21	-1	-1	1	/	/
COc1ccc(-c2cc(C(=O)N3CCCC3)no2)cc1	-2	14*	5	0	5	2	10	1
